Measured values as given in ChEMBL document CHEMBL1201862, “PubChem BioAssay data set” (2004).
The campaign covered roughly 58,000 sequences. About 3,600 (6.2%) were called active. No stated cut-off is given here; in the data, active = GI50 up to about 1.1 µM and inactive = higher. Many of the other results were omitted from the sample, so actives are more common in it than they were. Results with a measured potency or affinity are listed apart.

These substances were tested on NCI-H23.
In the case of “mu-(1,7-nanodiamine-N,N')bis-(cis-aminedichloroplatimum (II)), CHEMBL2146215”, the GI50 is reported as 4.37 µM.
Substance CISPLATIN, CHEMBL11359 has a GI50 of 0.783 µM.
Substance “[Bis(aminomethyl)pentamethylenesilane]tetrachloropaltinum(IV), CHEMBL2146204” has a GI50 of 1.51 µM.
“[Bis(aminomethyl)pentamethylenesilane]dichloropaltinum(II), CHEMBL2146202” showed a GI50 of 4.59 µM.
“[Bis(aminomethyl)dimethylsilane]tetrachloroplatinum(IV), CHEMBL2146190” was tested, and the GI50 was 3.98 µM.
“[Bis(aminomethyl)tetramethylenesilane]dichloropaltinum(II), CHEMBL2146205” was tested, and the GI50 was 13.5 µM.
“[Bis(aminomethyl)tetramethylenesilane]tetrachloropaltinum(IV), CHEMBL2146189” showed a GI50 of 3.33 µM.
In the case of “[Bis(aminomethyl)diethylsilane]tetrachloroplatinum(IV), CHEMBL2146203”, the GI50 is reported as 2.79 µM.
